Test results taken from the supplement of paper PMC11732987, “Enantioselective OTUD7B fragment discovery through chemoproteomics screening and high-throughput optimisation” (Communications Chemistry, 2025).

How the values were obtained:
Assay in all cases: log2 ratio of Biotin-Ahx-Ub-VS probe labelling (fragment/DMSO); higher = less target engagement (more negative = stronger competition), active = hit call of the paper (q ≤ 0.05, log2 ratio ≤ -1)
Conditions in all cases: compound concentration: 200 uM; treatment time: 3 h
USP42 = target: T1, USP42 (UniProt Q9H9J4)
T1 sequence (whole entry): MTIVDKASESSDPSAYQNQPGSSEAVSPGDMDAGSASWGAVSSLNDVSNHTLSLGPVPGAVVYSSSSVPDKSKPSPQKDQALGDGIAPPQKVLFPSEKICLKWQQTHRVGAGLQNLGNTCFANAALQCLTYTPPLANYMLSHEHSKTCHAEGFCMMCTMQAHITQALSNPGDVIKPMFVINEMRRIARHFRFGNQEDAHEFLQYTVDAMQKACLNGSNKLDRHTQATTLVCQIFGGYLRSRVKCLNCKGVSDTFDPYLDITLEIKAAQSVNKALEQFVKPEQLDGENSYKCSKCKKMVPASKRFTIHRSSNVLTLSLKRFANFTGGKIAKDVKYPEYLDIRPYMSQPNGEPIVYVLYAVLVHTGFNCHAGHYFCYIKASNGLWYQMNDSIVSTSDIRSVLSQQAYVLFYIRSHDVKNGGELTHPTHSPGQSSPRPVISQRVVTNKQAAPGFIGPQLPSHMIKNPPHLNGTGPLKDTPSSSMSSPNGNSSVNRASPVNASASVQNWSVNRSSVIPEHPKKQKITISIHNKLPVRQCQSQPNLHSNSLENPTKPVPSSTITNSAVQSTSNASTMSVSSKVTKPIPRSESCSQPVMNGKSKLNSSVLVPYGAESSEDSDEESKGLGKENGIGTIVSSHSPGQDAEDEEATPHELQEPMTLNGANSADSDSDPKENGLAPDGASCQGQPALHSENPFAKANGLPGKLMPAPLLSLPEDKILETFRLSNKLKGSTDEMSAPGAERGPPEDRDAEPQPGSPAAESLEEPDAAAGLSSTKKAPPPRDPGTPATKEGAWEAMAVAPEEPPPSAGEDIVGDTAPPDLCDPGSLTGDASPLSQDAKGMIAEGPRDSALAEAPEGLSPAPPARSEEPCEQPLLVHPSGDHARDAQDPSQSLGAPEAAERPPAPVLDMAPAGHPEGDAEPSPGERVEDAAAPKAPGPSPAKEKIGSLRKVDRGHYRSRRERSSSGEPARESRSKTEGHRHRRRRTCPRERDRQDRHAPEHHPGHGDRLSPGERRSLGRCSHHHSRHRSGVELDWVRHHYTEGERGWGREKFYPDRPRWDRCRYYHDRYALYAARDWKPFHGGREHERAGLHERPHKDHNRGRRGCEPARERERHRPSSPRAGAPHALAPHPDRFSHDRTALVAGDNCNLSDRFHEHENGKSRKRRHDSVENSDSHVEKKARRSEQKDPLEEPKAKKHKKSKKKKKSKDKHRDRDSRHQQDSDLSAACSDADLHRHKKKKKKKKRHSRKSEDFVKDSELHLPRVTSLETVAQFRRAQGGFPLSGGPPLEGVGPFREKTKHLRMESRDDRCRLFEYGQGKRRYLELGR
Summary of the method: (§1)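 HEK293T lysate (495 µg per sample, in Tris/CHAPS/IGEPAL buffer with protease inhibitors) was treated in triplicate with fragment at 200 µM or with DMSO for 3 h. It was then treated with Biotin-Ahx-Ub-VS (0.5 µM final) for 1 h. Labelled DUBs were NeutrAvidin-enriched, digested with LysC and trypsin, and run by diaPASEF LC-MS/MS. Spectronaut label-free quantities were global-median-normalised. Values are average log2 ratios fragment/DMSO by unpaired t-test, using proteins with ≥2 unique peptides.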

USP46 = USP46 (UniProt P62068)
Summary of the method: as §1

USP47 = target: T2, USP47 (UniProt Q96K76)
T2 sequence (whole entry): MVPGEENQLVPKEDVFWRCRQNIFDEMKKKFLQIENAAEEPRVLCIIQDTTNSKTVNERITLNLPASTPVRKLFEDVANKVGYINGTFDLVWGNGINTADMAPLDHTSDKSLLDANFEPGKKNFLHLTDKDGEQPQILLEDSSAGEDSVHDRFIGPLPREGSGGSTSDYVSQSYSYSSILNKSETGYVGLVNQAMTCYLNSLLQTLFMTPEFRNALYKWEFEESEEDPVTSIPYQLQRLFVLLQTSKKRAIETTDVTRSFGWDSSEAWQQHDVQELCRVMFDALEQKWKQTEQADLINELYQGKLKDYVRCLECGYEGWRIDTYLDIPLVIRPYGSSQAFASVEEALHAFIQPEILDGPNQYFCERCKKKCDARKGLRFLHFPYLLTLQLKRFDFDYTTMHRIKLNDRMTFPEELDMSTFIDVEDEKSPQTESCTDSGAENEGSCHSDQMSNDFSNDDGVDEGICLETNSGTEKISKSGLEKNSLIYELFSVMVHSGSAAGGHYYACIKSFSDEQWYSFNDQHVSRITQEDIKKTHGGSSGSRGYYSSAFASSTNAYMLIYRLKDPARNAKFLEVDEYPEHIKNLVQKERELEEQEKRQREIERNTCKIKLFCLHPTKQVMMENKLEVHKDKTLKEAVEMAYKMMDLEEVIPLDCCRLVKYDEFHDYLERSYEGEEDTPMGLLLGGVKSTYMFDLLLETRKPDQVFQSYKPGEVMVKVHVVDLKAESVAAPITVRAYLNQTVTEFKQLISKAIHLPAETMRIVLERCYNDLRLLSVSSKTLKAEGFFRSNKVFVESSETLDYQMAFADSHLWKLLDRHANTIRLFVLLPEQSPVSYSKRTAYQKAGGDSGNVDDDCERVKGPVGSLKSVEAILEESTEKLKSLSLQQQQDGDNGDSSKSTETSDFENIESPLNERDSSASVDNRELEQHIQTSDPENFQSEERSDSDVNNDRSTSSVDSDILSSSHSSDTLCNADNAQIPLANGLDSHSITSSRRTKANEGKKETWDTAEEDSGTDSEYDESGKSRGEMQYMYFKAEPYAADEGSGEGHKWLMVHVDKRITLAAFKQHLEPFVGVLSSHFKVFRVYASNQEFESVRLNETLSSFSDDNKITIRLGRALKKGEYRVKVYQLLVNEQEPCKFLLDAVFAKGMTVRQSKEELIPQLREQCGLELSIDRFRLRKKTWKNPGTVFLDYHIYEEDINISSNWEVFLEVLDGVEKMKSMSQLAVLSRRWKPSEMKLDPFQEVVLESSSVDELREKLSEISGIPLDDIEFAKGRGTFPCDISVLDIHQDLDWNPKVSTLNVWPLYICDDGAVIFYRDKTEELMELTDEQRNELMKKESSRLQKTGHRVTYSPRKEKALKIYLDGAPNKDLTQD
Summary of the method: as §1

USP48 = target: T3, USP48 (UniProt Q86UV5)
T3 sequence (whole entry): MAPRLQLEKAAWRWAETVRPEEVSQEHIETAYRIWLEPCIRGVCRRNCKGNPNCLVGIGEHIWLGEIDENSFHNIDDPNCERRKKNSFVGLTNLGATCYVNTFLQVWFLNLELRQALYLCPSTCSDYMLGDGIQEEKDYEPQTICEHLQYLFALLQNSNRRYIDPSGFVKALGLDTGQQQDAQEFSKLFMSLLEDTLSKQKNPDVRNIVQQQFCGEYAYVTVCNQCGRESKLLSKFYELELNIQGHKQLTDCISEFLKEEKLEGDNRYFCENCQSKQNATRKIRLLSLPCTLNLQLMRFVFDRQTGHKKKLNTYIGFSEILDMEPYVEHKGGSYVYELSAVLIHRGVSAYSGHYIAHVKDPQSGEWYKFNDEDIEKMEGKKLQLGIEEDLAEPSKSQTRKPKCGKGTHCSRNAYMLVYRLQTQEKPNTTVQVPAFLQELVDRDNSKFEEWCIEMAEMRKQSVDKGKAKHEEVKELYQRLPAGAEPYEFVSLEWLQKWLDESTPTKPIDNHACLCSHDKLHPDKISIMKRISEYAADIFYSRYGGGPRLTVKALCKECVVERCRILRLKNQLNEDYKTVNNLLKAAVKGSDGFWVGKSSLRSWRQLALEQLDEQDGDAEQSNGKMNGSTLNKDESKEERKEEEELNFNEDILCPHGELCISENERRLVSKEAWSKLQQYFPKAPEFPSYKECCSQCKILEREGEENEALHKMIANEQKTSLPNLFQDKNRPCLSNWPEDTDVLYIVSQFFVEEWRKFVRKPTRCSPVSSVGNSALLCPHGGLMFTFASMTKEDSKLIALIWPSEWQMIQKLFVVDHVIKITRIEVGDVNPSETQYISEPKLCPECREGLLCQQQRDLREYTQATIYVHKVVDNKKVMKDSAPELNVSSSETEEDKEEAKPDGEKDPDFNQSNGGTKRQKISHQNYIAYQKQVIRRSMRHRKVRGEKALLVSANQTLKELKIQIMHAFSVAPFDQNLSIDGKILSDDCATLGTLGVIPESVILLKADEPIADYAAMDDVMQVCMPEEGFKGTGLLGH
Summary of the method: as §1

USP5 = target: T4, USP5 (UniProt P45974)
T4 sequence (whole entry): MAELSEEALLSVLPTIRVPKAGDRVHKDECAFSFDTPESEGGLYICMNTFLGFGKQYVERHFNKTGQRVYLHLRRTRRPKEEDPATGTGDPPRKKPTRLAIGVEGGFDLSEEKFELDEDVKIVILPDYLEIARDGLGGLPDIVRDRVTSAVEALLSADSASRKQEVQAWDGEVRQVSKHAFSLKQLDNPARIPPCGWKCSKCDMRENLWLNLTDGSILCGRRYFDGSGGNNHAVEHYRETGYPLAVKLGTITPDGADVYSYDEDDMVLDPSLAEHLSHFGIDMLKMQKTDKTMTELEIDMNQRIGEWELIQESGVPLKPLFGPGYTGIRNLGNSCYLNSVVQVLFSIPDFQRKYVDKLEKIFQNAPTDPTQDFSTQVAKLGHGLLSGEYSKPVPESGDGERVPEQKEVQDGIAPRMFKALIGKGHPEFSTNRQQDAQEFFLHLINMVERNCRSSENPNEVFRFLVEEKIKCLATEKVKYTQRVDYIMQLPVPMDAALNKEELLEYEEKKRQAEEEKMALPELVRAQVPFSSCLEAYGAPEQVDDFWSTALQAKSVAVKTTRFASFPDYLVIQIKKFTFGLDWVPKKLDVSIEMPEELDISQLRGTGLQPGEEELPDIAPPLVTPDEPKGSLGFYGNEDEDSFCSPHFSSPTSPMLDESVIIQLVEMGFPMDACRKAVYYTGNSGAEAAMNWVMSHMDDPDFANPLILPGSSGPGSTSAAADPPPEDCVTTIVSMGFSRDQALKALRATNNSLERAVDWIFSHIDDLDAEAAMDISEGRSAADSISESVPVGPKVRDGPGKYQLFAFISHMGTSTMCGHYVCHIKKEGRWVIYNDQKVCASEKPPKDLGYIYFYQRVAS
Summary of the method: as §1

USP54 = USP54 (UniProt Q70EL1)
Summary of the method: as §1

USP7 = USP7 (UniProt Q93009)
Summary of the method: as §1

USP8 = target: T5, USP8 (UniProt P40818)
T5 sequence (whole entry): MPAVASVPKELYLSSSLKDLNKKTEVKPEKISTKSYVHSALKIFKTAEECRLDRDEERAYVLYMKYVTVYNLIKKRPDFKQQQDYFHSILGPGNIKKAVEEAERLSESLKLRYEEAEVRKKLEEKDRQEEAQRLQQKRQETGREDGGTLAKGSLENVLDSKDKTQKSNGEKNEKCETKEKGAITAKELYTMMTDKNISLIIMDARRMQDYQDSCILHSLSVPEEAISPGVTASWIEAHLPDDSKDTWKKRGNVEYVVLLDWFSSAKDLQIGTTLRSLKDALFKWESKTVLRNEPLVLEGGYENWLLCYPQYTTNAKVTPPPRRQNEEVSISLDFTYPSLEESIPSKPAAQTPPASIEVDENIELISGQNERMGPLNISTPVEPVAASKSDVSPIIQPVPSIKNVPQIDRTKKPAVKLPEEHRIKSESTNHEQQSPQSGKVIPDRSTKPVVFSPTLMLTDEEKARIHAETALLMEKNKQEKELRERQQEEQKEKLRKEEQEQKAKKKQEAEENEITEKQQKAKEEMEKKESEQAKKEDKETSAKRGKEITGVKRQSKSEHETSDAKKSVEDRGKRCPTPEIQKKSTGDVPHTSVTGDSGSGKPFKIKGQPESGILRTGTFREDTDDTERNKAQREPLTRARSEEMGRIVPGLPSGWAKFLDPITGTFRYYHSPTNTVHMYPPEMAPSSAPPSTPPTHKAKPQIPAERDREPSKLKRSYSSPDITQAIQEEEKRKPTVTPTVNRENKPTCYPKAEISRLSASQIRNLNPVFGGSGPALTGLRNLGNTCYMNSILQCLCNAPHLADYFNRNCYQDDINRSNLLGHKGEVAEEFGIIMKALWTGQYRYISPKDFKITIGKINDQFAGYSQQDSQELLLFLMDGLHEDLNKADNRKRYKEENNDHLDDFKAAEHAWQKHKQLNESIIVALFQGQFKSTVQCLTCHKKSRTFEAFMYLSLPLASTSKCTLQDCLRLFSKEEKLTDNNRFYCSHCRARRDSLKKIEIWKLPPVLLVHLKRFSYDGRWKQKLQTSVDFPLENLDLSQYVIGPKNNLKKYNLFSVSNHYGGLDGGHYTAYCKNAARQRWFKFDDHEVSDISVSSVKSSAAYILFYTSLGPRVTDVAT
Summary of the method: as §1

USP9X = USP9X (UniProt Q93008)
Summary of the method: as §1

UniProt O00487 = target: UniProt O00487
Summary of the method: as §1

Measured: log2 ratio of Biotin-Ahx-Ub-VS probe labelling

Sequence of USP9X (Q93008 whole entry): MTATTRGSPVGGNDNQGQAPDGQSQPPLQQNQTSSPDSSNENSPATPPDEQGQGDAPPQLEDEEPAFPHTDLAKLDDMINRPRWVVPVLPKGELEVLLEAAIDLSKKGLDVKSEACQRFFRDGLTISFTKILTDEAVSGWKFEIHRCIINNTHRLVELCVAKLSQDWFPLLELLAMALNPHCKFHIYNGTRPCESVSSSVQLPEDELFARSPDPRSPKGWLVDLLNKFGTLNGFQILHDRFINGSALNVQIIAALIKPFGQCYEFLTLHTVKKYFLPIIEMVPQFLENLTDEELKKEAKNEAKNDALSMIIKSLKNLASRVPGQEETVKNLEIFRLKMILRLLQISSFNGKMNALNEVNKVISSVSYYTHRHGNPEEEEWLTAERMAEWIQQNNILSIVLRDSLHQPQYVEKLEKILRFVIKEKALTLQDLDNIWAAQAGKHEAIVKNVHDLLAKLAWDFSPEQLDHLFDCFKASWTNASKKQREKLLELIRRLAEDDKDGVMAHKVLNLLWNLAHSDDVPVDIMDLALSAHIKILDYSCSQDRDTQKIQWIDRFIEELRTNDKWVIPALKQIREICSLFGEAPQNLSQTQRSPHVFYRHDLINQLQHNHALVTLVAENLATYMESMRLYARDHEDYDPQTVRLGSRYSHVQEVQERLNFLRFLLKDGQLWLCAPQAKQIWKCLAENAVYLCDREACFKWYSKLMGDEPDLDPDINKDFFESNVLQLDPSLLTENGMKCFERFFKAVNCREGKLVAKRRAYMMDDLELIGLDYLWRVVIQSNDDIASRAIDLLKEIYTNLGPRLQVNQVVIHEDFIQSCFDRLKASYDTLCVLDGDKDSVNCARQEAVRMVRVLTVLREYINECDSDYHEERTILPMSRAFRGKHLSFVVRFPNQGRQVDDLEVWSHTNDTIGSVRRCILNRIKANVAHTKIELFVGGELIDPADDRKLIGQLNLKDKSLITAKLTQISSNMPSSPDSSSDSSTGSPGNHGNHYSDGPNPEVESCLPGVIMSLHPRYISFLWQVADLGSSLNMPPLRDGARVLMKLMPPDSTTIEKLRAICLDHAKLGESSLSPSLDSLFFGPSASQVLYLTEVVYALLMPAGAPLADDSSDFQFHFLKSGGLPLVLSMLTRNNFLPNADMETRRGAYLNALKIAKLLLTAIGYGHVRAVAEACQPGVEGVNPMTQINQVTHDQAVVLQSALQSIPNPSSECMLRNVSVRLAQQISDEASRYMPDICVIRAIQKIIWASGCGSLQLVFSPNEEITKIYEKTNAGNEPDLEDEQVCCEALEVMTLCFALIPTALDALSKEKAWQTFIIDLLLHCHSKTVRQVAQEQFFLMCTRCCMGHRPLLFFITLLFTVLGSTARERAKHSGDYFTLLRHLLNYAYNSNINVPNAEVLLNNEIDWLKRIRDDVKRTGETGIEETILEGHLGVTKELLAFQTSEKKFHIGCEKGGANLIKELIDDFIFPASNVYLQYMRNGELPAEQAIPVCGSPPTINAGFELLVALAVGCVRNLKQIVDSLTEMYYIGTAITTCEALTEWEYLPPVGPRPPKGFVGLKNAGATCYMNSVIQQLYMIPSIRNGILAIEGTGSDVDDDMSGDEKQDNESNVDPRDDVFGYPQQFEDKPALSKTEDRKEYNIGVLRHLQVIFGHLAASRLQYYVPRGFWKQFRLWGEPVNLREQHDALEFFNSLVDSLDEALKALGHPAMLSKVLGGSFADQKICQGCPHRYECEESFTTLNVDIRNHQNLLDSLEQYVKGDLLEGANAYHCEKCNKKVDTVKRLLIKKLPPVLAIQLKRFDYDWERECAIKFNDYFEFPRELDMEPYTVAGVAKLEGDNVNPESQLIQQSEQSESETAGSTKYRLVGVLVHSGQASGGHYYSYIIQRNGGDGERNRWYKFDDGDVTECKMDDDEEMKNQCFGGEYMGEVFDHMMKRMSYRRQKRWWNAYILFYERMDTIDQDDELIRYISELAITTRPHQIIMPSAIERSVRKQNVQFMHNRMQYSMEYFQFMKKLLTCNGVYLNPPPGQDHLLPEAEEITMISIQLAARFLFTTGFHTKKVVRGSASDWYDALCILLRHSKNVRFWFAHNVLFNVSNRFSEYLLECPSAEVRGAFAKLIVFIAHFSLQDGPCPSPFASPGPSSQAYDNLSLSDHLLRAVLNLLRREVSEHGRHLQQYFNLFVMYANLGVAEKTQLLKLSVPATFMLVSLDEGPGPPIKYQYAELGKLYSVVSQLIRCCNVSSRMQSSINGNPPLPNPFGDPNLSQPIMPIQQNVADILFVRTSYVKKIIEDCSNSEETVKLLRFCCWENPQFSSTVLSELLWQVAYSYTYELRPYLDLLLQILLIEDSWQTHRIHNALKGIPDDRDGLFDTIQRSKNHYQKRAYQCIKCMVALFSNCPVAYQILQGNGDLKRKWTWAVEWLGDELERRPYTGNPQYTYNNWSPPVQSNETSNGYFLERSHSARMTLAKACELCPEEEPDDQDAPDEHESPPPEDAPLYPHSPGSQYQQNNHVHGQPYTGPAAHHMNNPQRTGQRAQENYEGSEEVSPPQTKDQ
Sequence of USP46 (P62068 whole entry): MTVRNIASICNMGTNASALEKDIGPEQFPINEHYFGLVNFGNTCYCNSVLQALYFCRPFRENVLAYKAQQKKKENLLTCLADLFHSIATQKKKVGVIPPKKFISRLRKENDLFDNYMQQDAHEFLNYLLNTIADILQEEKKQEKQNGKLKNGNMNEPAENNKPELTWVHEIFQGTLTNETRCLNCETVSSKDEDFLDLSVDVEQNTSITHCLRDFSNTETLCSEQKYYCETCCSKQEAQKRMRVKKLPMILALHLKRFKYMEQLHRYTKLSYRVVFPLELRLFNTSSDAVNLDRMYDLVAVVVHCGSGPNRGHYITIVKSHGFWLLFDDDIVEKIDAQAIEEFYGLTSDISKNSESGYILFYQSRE
Sequence of USP7 (Q93009 whole entry, looked up): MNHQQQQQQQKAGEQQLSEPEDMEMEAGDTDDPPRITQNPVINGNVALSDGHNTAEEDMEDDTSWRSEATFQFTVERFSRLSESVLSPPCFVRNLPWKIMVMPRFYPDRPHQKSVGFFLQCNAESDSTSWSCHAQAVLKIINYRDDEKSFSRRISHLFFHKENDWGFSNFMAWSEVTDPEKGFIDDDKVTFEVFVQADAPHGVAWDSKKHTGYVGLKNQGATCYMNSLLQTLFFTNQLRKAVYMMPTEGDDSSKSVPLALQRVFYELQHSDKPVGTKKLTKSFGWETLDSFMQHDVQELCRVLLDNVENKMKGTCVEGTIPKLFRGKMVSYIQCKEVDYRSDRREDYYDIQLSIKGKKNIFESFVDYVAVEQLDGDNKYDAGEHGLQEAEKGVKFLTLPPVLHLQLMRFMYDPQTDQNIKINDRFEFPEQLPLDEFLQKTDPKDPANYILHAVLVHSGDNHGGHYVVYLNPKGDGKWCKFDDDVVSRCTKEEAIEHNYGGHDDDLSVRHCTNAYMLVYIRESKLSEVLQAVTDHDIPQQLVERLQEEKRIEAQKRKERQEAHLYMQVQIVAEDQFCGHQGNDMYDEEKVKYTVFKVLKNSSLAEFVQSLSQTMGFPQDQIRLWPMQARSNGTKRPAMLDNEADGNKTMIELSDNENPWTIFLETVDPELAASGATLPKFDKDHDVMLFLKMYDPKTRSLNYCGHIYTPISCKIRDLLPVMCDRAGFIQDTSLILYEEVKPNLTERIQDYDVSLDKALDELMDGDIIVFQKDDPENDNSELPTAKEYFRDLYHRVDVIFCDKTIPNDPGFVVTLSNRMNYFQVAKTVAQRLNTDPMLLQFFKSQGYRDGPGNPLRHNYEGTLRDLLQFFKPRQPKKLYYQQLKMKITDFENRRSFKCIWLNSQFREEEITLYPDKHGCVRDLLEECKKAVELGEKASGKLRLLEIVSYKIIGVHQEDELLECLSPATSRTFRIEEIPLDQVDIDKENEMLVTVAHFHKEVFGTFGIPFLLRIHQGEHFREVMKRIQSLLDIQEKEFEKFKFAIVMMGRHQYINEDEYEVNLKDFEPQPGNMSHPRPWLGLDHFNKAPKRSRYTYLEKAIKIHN
Sequence of UniProt O00487 (O00487 whole entry): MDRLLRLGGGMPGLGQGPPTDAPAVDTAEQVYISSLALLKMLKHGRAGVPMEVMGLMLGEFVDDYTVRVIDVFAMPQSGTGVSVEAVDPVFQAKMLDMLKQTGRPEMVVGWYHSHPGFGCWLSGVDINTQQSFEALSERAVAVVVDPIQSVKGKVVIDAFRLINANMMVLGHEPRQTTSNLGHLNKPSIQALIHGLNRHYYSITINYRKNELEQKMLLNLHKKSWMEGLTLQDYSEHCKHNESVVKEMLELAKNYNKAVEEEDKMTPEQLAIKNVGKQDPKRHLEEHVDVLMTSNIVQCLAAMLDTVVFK

CC(NC(=O)CCl)c1cnn(C2CC2)c1 (stereo not given)
inactive: USP42 0.309 | USP46 -0.113 | USP47 -0.514 | USP48 0.0173 | USP5 -0.392 | USP54 0.76 | USP7 -0.323 | USP8 -0.373 | USP9X -0.227 | UniProt O00487 -0.0263
